In PubChem BioAssay:
Activity calls are given as the source filed them.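 The calls were made as follows, unless noted: active = compounds lowering colon cancer cell viability after pretreatment blocking the GSK3B kinase; inactive = the rest.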

How the values were obtained:
[1] = stimulators of nuclear beta-catenin in C2C12, primary screen, imaging, WNT3A-conditioned medium, mouse C2C12, NPC library (AID 1117326; in the data active = nuclear beta-catenin stimulation mostly above about 4.2%, no sharp cut-off; inactive = mostly below about 10%; also: reference of the scale not given here); conditions: stronger effect = higher value
[2] = stimulators of insulin release from INS-1E, primary screen, cell-based, 5 mM glucose, NPC library (AID 1117329;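 active = compound raises insulin release from rat beta cells at 5 mM glucose, no numeric limit stated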; also: reference of the scale not given here); conditions: rat INS-1E insulin secretion, at 10 µM, stronger effect = higher value
[3] = growth inhibition of GSK3B-pretreated HCT116 cells – cell-based, CellTiter-Glo, 0.2 to 20 µM (AID 1117336); conditions: HCT116 viability after GSK3B inhibitor, at 20 µM, stronger effect = higher value
[4] = inhibition of endothelial tube formation, primary screen, imaging, VEGF stimulated, CD31 staining, tube area, NPC library (AID 1117340;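 active = compound that reduces growth-factor-driven endothelial tube area in a mixed cell culture, no cutoff stated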); conditions: VEGF-stimulated ADSC/ECFC co-culture, at 10 µM, stronger effect = higher value
[5] = glucagon-like peptide 1 release enhancers, primary assay, NCI-H716 cell line, NPC library (AID 1117341;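 active = compound raises GLP1 secretion from the human gut endocrine cells, with no numeric limit stated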; also: reference of the scale not given here); conditions: NCI-H716 cells, at 10 µM, stronger effect = higher value
[6] = HCT116 colon cancer cell growth inhibition, primary screen, CellTiter-Glo luminescence, NPC library (AID 1117342;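 active = compounds that lower survival of HCT116 colon cancer cells in the luminescence readout, no numeric limit stated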); conditions: at 20 µM (top of the series)
[7] = CellTiter-Glo luminescent readout of SW480 viability loss, NPC library primary (AID 1117343;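 active = compounds that lower viability of the colon cancer cells in the luminescence readout, with no numeric limit stated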); conditions: CellTiter-Glo luminescence; at 20 µM (top of the series)
[8] = decreased DLD-1 cellular survival, CellTiter-Glo luminescent readout, NPC compound collection, primary HTS (AID 1117346;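 active = compounds that lower survival of DLD-1 colon cancer cells in the luminescence readout, no cutoff given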); conditions: DLD-1 viability, CellTiter-Glo luminescence; at 20 µM (top of the series)

CCCCN1CCCC[C@H]1C(=O)Nc1c(C)cccc1C
0.4%: nuclear beta-catenin stimulation ([1]; stimulation, at 2 µM)
active: insulin secretion stimulation [2] 25.7%
inactive: nuclear beta-catenin stimulation ([1]; at 10 µM) 0.3% | viability decrease [3] 26.6% | tube area decrease [4] -20.3% | GLP1 secretion stimulation [5] 2.9% | inhibition of viability [6] 23.7% | viability decrease (inhibition) [7] 21.1% | viability decrease (inhibition) [8] 23.1%

Cc1[nH]cnc1C[C@H]1CCc2c(C)c3ccccc3n2C1=O
active: viability decrease [3] 57.2% | tube area decrease [4] 55% | inhibition of viability [6] 92.8% | viability decrease (inhibition) [7] 69.2% | viability decrease (inhibition) [8] 65.3%
0.9%: nuclear beta-catenin stimulation ([1]; stimulation, at 2 µM)
inactive: nuclear beta-catenin stimulation ([1]; at 10 µM) 9.2% | insulin secretion stimulation [2] -0.4% | GLP1 secretion stimulation [5] -2.3%

O=C(O)[C@@H]1C(=CCO)O[C@@H]2CC(=O)N12
inactive: nuclear beta-catenin stimulation ([1]; at 10 µM) 1.3% | insulin secretion stimulation [2] 2.2% | viability decrease [3] 16.4% | tube area decrease [4] 0.5% | GLP1 secretion stimulation [5] -1.2% | inhibition of viability [6] 18.5% | viability decrease (inhibition) [7] 26% | viability decrease (inhibition) [8] -7.7%
0.6%: nuclear beta-catenin stimulation ([1]; stimulation, at 2 µM)

CCCCCCCCC=CCCCCCCCC(=O)NCCOC(=O)CC(C(=O)O)S(=O)(=O)O (stereo not given)
-0.7%: nuclear beta-catenin stimulation ([1]; stimulation, at 2 µM)
active: viability decrease [3] 36.1% | viability decrease (inhibition) [7] 63.4% | viability decrease (inhibition) [8] 81.6%
inactive: nuclear beta-catenin stimulation ([1]; at 10 µM) 0.3% | insulin secretion stimulation [2] 0.8% | tube area decrease [4] 22.7% | GLP1 secretion stimulation [5] -1% | inhibition of viability [6] 17.1%

COC(=O)[C@H]1[C@H]2C[C@@H]3c4[nH]c5cc(OC)ccc5c4CCN3C[C@H]2C[C@@H](OC(=O)COc2ccc(OC)cc2)[C@@H]1OC
inactive: nuclear beta-catenin stimulation ([1]; at 10 µM) 3.2% | insulin secretion stimulation [2] -1.2% | viability decrease [3] 10.9% | tube area decrease [4] 9.6% | GLP1 secretion stimulation [5] 8.5% | inhibition of viability [6] 33.6% | viability decrease (inhibition) [7] -12.3% | viability decrease (inhibition) [8] 1.9%
-0.2%: nuclear beta-catenin stimulation ([1]; stimulation, at 2 µM)

CC(=O)CC/C=C(\C)CC/C=C(\C)CC/C=C(\C)CCC=C(C)C
inactive: nuclear beta-catenin stimulation ([1]; at 10 µM) 2.6% | insulin secretion stimulation [2] -2.1% | viability decrease [3] -2.15% | tube area decrease [4] 19.6% | GLP1 secretion stimulation [5] -1.7% | inhibition of viability [6] -35.4% | viability decrease (inhibition) [8] 0.15%
active: viability decrease (inhibition) [7] 34.2%
1.2%: nuclear beta-catenin stimulation ([1]; stimulation, at 2 µM)

CCCCC/C=C\C/C=C\CCCCCCCC(=O)NC(C)c1ccccc1 (stereo not given)
2.1%: nuclear beta-catenin stimulation ([1]; stimulation, at 2 µM)
active: inhibition of viability [6] 52%
inactive: nuclear beta-catenin stimulation ([1]; at 10 µM) 0.2% | insulin secretion stimulation [2] 1% | viability decrease [3] 23.3% | tube area decrease [4] -5.3% | GLP1 secretion stimulation [5] 0.2% | viability decrease (inhibition) [7] 13.5% | viability decrease (inhibition) [8] 3.3%

O=C(Nc1ccc(Cl)cc1)Nc1ccc(Cl)c(Cl)c1
0.3%: nuclear beta-catenin stimulation ([1]; stimulation, at 2 µM)
active: viability decrease [3] 92.2% | tube area decrease [4] 103% | inhibition of viability [6] 84.6% | viability decrease (inhibition) [7] 116% | viability decrease (inhibition) [8] 94.1%
inactive: nuclear beta-catenin stimulation ([1]; at 10 µM) 35.1% | insulin secretion stimulation [2] -3.4% | GLP1 secretion stimulation [5] -3.2%

CCCCCCCCCC(=O)O
0.7%: nuclear beta-catenin stimulation ([1]; stimulation, at 2 µM)
inactive: nuclear beta-catenin stimulation ([1]; at 10 µM) -1.9% | insulin secretion stimulation [2] 3.3% | viability decrease [3] -11.4% | tube area decrease [4] -24.1% | GLP1 secretion stimulation [5] 1.6% | inhibition of viability [6] 7.9% | viability decrease (inhibition) [7] 49.5% | viability decrease (inhibition) [8] 4.9%

CCN[C@@H]1C[C@H](N)[C@@H](OC2OC(CN)=CCC2N)[C@H](O)[C@H]1O[C@H]1OC[C@](C)(O)[C@H](NC)[C@H]1O (stereo not given in full)
0%: nuclear beta-catenin stimulation ([1]; stimulation, at 2 µM)
inactive: nuclear beta-catenin stimulation ([1]; at 10 µM) 1.3% | insulin secretion stimulation [2] 0.5% | viability decrease [3] -7.4% | tube area decrease [4] 0.9% | GLP1 secretion stimulation [5] -0.5% | inhibition of viability [6] -2.2% | viability decrease (inhibition) [7] -1.7% | viability decrease (inhibition) [8] 3.7%

Cc1c(C(C)C)c(=O)n(-c2ccccc2)n1C
inactive: nuclear beta-catenin stimulation ([1]; at 10 µM) -0.3% | insulin secretion stimulation [2] -0.6% | viability decrease [3] -2.5% | tube area decrease [4] -2.7% | GLP1 secretion stimulation [5] 0.4% | inhibition of viability [6] -15.5% | viability decrease (inhibition) [7] 36.6% | viability decrease (inhibition) [8] 8.15%
-0.2%: nuclear beta-catenin stimulation ([1]; stimulation, at 2 µM)

CCOC(=O)C(O)c1ccccc1 (stereo not given)
inactive: nuclear beta-catenin stimulation ([1]; at 10 µM) 1.9% | insulin secretion stimulation [2] 0% | viability decrease [3] -1.8% | tube area decrease [4] -9.7% | GLP1 secretion stimulation [5] 0.1% | inhibition of viability [6] 1.4% | viability decrease (inhibition) [7] -10% | viability decrease (inhibition) [8] -2.3%
9.6%: nuclear beta-catenin stimulation ([1]; stimulation, at 2 µM)

CCOCCOC(=O)/C=C/c1ccc(OC)cc1
1%: nuclear beta-catenin stimulation ([1]; stimulation, at 2 µM)
inactive: nuclear beta-catenin stimulation ([1]; at 10 µM) 1.4% | insulin secretion stimulation [2] -1.7% | viability decrease [3] -11.8% | tube area decrease [4] 18.9% | GLP1 secretion stimulation [5] -4% | inhibition of viability [6] -4.53% | viability decrease (inhibition) [7] 17.1% | viability decrease (inhibition) [8] 9.7%

CCOC(=O)c1ccc(NC(=O)CN2CCCCC2)cc1
inactive: nuclear beta-catenin stimulation ([1]; at 10 µM) 0.5% | insulin secretion stimulation [2] 3.5% | viability decrease [3] 18.5% | tube area decrease [4] 0.1% | GLP1 secretion stimulation [5] 0.9% | viability decrease (inhibition) [7] 24.7% | viability decrease (inhibition) [8] 5.8%
-1.8%: nuclear beta-catenin stimulation ([1]; stimulation, at 2 µM)
active: inhibition of viability [6] 50.7%

Cc1cccc(C)c1NC(=O)CN1CCCCCC1
inactive: nuclear beta-catenin stimulation ([1]; at 10 µM) -2% | insulin secretion stimulation [2] 1.9% | viability decrease [3] -6.6% | tube area decrease [4] -7.7% | GLP1 secretion stimulation [5] -1% | inhibition of viability [6] -16.3% | viability decrease (inhibition) [7] 23.3% | viability decrease (inhibition) [8] -8.2%
0.1%: nuclear beta-catenin stimulation ([1]; stimulation, at 2 µM)
